Measurements: PubChem BioAssay (NCATS)
Results filed as inconclusive are left out. Activity calls are given as the source filed them. Calls come from the whole dose curve; as a rule, active = well fitted curve in the direction sought with a large enough effect; inconclusive = small, poorly fitted or top-dose-only effect, or another doubt; inactive = no such curve, though single readings can be large; an effect the other way counts as inactive or inconclusive.

Legend:
[1] = tested on: Zika virus NS2B-NS3 protease; assay: Primary screen GU AMC qHTS for Zika virus inhibitors (AID 1347154);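 note: 0% = no-inhibitor control and -100% = no-enzyme control; nearly all actives have a fitted effect of over 70% in size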
In short: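 Unlinked Zika NS2B hydrophilic domain–NS3 protease complex at 25 nM in 10 mM Tris-HCl pH 8.0, 0.01% Tween 20, with an AMC peptide substrate. Fluorescence change (340/450 nm) over 15 min at room temperature, normalized to controls, fitted to 4-parameter Hill.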

[2] = target: Lysine-specific demethylase 5B (Homo sapiens) (UniProt Q9UGL1); assay: Optimization screen for KDM5B Histone Demethylases FDH coupled qHTS against the LOPAC library (AID 1347166); note: 0% is about no effect
In short: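 KDM5BDeltaAP (200nM final) in 50mM HEPES pH 7.5, 0.01% Tween-20 was preincubated with compound for 10 min at room temperature. A substrate mix of 12.5uM H3K4Me3, 25uM a-ketoglutarate, ascorbate, Fe2+, NAD+ and formaldehyde dehydrogenase was then added. NADH fluorescence (340/450 nm) was read initially and after 30 min.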

[3] = qHTS to identify inhibitors of the type 1 interferon - major histocompatibility complex class I in skeletal muscle: primary screen against the NCATS LOPAC collection (AID 1347405);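 note: human myoblasts with HiBiT tag on endogenous HLA-B stimulated by IFN-beta; lytic HiBiT luminescence reporting HLA-B protein level; % is set by controls: 0 for no effect and ±100 for the full control effect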
In short: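 First, engineered myoblasts carrying HLA-B-HiBiT were seeded in medium lacking dexamethasone with 4 ng/ml IFN-beta. After 1 hr, compounds were pinned in (top 46 uM final, 7 points). After 24 hrs at 37 C, luminescence was measured following 10 min lysis.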

[4] = qHTS to identify inhibitors of the type 1 interferon - major histocompatibility complex class I in skeletal muscle: primary screen against the NCATS Pharmaceutical Collection (AID 1347407);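 note: luminescence of HiBiT knocked into endogenous HLA-B as interferon-induced MHC class I level; % is set by controls: 0 for no effect and ±100 for the full control effect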
In short: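 Compounds […] were added to CRISPR-engineered HLA-B-HiBiT C25cl48 human myoblasts with 4.0 ng/ml IFN-beta. After 24 hrs at 37 C, cells were lysed and HiBiT luminescence measured.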

[5] = qHTS for inhibitors of adenylyl cyclases using a fission yeast platform: a pilot screen against the NCATS LOPAC library (AID 1347410);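 note: plate controls were DMSO vehicle for no effect and DPI positive control for full effect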
In short: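 GFP from fbp1-GFP reporter, read by Acumen laser cytometry, indicates AC inhibition in fission yeast expressing AC9, GNAS and PDE4D2. Cells grown 18 h in the dark at 30C with compounds, final up to 57 uM.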

[6] = target: Protein phosphatase 1D (Homo sapiens) (UniProt O15297); assay: RapidFire Mass Spectrometry qHTS Assay for Modulators of WT P53-Induced Phosphatase 1 (WIP1) (AID 1347424);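 note: series mostly up to about 63 µM; plate controls were DMSO wells for no effect and GSK830371 inhibitor control at 10 µM for full effect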
In short: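 RapidFire MS readout of dephosphorylated VEPPL-S-QETFS product, with 1 uM isotope-labelled peptide standard. Reaction: 10 nM WIP1, 2 uM phosphopeptide substrate, 5 min, room temperature, after 1 h compound preincubation; stopped with 0.5% formic acid.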

[7] = target: Protein phosphatase 1D (Homo sapiens) (UniProt O15297); assay: Rhodamine-PBP qHTS Assay for Modulators of WT P53-Induced Phosphatase 1 (WIP1) (AID 1347425); note: % of control where 0% means no effect
In short: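 5 nM WIP1 + 10 uM Rh-PBP, 50 mM Tris pH 7.5, 30 mM MgCl2, 1 mM TCEP, 0.1 mM EGTA, BSA; cpds pinned, 1 hr RT; + 10 uM phosphopeptide; fluorescence 1-min reads x 11 min; delta = f1 - f0.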

[8] = Validation qHTS assay for inhibitors of Activation Induced Cytidine Deaminase (AID): UDG Counterscreen signal (AID 1347427); note: 0% is about no effect
In short: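 Fluorescence at 560 nm excitation, 665 nm emission reports UDG signal after 250 mM NaOH (2x) addition and 30 min. Enzymes (AID 1 uM, UDG 2 U/mL, at 4/3x) preincubated 10 min with compound, then 4 h with 4x 250 nM DJC20/DJC23 substrate at room temperature.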

[9] = target: Single-stranded DNA cytosine deaminase (Homo sapiens) (UniProt Q9GZX7); assay: Validation qHTS assay for inhibitors of Activation Induced Cytidine Deaminase (AID): AID signal (AID 1347429); note: % is set by controls: 0 for no effect and ±100 for the full control effect
In short: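 Steps: dispense AID with UDG; pin-transfer compound up to 114 uM final; add DJC20/DJC23 substrate and hold 4 hr at room temperature; add NaOH, hold 30 min; read FRET signal (540/590 nm).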

[10] = Primary qHTS for inhibitors of La Crosse Virus (LACV) - induced cell death in SH-SY5Y cells (AID 1508616);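 note: top concentration of the series differs between compounds; 0% = infected DMSO wells and 100% = uninfected DMSO wells; higher means more rescue of cells from virus-induced death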
In short: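 SH-SY5Y, 6000 cells/well; cpd via pin tool in DMSO; LACV 0.01 MOI; 6 d 37C 5% CO2; ATPLite, 5 min RT; luminescence normalized to ±virus DMSO controls.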

[11] = tested on: Zika virus NS2B-NS3 protease (linked construct); assay: Confirmatory screen NINDS AMC qHTS for Zika virus inhibitors (AID 1347152);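 note: top concentration of the series differs between compounds; 0% = no-inhibitor control and -100% = no-enzyme control; nearly all actives have a fitted effect of over 70% in size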
In short: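 IC50s from 4-parameter Hill fits of percent inhibition, based on AMC fluorescence gain (340/450 nm) over 15 min with 10 microM Bz-Nle-KRR-AMC. Enzyme: 1 nM linked NS2B-NS3 in Tris-HCl pH 8.0; 15-min compound preincubation.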

[12] = tested on: Zika virus NS2B-NS3 protease (unlinked complex); assay: Confirmatory screen GU AMC qHTS for Zika virus inhibitors (AID 1347153);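 note: percent inhibition with 0% = no inhibitor control and 100% = no enzyme control; nearly all actives have a fitted effect of over 70% in size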
In short: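 Fluorescence change (ex 340/em 450 nm) over 15 min, ~20% substrate conversion, normalized to no-inhibitor and no-enzyme controls, then Hill-fitted. Unlinked protease at 25 nM; AMC peptide 10 µM.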

[13] = tested on: Zika virus NS2B-NS3 protease (unlinked complex); assay: Primary screen GU Rhodamine qHTS for Zika virus inhibitors: Unlinked NS2B-NS3 protease assay (AID 1347159); note: % is set by controls: 0 for no effect and ±100 for the full control effect; nearly all actives have a fitted effect of over 60% in size
In short: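 Enzyme 25 nM in Tris-HCl pH 8.0 + 0.01% Tween 20; compounds up to 114 microM, 15 min RT dark; + Rhod110 substrate 1.5 microM; read t0 and 15 min; delta fluorescence → % inhibition → 4-parameter Hill fit.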

[14] = tested on: Zika virus NS2B-NS3 protease (linked construct); assay: Primary screen NINDS Rhodamine qHTS for Zika virus inhibitors (AID 1347160); conditions: outcome: dose series up to 57.1 µM; note: % is set by controls: 0 for no effect and ±100 for the full control effect; nearly all actives have a fitted effect of over 55% in size
In short: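 Enzyme (25 nM, linked NS2B-NS3) was preincubated 15 min with compound in 10 mM Tris-HCl pH 8.0, 0.01% Tween 20. Rhodamine110 substrate (1.5 microM) was then added and fluorescence read at start and after 15 min.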

[15] = Confirmatory screen NINDS Rhodamine qHTS for Zika virus inhibitors (AID 1347161);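 note: purified Zika NS2B-NS3 protease with linked NS2B cofactor domain and Rhodamine110 peptide substrate; series mostly up to about 110 µM; plate controls were no-inhibitor control for no effect and no-enzyme control for full effect; nearly all actives have a fitted effect of over 60% in size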
In short: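 Purified linked NS2B-NS3 protease (NS2B hydrophilic domain joined to NS3 protease by flexible linker), 25 nM in 10 mM Tris-HCl pH 8.0, 0.01% Tween 20. Compounds titrated, 15 min preincubation at room temperature; 1.5 microM Rhodamine110 substrate, FITC fluorescence change over 15 min.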

[16] = Vero cells viability qHTS for Zika virus inhibitors (AID 1347167); note: % is set by controls: 0 for no effect and ±100 for the full control effect
In short: (§1)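 qHTS titration; 24-48 h compound exposure, 37 degrees C/5% CO2; DMEM, 4% FBS; CellTiter Glo ATP luminescence.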

[17] = HepG2 cells viability qHTS for Zika virus inhibitors (AID 1347168); note: % is set by controls: 0 for no effect and ±100 for the full control effect
In short: as §1

[18] = qHTS to identify inhibitors of the type 1 interferon - major histocompatibility complex class I in skeletal muscle: primary screen against the NCATS Mechanism Interrogation Plate v5.0 (MIPE) Libary (AID 1347411);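 note: plate controls were vehicle for no effect and reference inhibitor for full effect; nearly all actives have a fitted effect of over 65% in size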
In short: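 Seed engineered human myoblasts (HLA-B HiBit) in medium without dexamethasone containing 4 ng/ml IFN-beta; after 1 hr add compound titrations (top 46 uM final). Incubate 24 hrs at 37 C, lyse 10 min with HiBiT reagent, read luminescence.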

Chain of Lysine-specific demethylase 5B (Homo sapiens) (Q9UGL1 whole entry, looked up): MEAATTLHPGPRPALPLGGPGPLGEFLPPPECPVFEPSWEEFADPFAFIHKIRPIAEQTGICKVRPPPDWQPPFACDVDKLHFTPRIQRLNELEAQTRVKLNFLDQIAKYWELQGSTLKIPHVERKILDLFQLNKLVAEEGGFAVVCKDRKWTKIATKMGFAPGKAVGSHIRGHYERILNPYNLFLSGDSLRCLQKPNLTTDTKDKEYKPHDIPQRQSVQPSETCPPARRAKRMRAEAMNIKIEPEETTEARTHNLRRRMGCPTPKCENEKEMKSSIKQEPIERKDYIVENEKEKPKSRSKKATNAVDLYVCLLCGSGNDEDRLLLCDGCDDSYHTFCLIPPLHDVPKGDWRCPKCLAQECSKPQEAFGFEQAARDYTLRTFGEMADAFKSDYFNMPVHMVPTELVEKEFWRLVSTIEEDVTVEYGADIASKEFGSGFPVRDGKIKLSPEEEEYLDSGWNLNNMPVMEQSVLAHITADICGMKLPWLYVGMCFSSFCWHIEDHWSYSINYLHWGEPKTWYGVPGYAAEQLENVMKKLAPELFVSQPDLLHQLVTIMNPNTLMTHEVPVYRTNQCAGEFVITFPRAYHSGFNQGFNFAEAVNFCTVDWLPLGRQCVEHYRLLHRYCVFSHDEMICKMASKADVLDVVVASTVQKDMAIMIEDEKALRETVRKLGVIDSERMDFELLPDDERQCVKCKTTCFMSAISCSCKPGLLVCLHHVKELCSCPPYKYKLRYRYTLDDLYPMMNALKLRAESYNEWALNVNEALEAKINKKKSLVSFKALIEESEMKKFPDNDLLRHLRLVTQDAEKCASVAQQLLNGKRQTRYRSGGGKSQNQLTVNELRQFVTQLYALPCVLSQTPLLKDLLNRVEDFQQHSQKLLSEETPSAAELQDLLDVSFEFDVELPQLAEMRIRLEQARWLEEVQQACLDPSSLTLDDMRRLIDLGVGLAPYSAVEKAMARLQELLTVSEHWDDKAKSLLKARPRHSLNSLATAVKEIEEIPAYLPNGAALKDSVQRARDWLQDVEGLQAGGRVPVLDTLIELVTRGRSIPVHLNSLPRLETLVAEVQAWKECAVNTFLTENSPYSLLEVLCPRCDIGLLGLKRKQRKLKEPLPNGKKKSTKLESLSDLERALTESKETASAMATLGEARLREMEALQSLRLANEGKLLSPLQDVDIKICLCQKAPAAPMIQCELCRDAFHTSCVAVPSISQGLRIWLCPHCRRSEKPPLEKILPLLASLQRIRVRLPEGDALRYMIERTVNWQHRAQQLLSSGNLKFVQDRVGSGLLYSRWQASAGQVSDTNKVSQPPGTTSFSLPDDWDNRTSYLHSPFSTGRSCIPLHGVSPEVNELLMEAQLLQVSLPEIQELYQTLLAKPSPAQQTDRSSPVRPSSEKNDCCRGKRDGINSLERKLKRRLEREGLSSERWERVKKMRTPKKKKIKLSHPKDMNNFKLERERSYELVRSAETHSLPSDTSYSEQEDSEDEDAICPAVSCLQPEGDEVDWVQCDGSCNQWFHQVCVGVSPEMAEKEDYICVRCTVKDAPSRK
Chain of Protein phosphatase 1D (Homo sapiens) (O15297 whole entry, looked up): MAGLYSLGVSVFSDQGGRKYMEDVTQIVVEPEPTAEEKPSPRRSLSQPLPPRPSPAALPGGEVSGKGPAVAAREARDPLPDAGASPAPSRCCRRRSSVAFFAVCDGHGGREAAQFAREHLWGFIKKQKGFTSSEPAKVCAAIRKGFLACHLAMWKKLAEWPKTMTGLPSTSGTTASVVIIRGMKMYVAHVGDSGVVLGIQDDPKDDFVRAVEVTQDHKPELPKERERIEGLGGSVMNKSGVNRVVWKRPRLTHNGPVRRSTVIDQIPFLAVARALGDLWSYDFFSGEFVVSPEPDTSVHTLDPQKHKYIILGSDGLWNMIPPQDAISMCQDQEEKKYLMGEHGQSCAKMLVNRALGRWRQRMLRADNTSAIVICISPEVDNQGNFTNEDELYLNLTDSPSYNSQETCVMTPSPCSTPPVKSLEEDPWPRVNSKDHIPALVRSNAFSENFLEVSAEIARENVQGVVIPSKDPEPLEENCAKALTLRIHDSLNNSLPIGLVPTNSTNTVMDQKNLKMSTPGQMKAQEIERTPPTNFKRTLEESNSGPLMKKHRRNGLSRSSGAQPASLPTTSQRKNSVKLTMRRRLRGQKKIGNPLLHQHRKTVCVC
Chain of Single-stranded DNA cytosine deaminase (Homo sapiens) (Q9GZX7 whole entry, looked up): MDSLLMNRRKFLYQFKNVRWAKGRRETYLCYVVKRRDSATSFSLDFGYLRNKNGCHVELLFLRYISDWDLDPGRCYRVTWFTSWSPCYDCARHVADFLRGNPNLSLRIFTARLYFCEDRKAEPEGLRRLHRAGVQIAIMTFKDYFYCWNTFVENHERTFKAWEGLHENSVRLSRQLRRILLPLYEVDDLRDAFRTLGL

O=C(O)CN(CCOCCOCCN(CC(=O)O)CC(=O)O)CC(=O)O
inactive: activity change, negative = inhibition [1] -0.967% [at 0.59 µM] | Potency [2] | Potency [3] | activity change, negative = inhibition [4] 1.04% [at 0.727 µM] | outcome [5] | activity change, negative = inhibition [6] 15.2% [at 0.505 µM] | activity change, negative = inhibition [7] -3.01% [at 0.575 µM] | outcome [8] | Potency [9] | Potency [10]

CN/C(=C\[N+](=O)[O-])NCCSCc1ccc(CN(C)C)o1
inactive: outcome [1] | Potency [2] | Potency [3] | Potency [4] | outcome [5] | Potency [6] | outcome [7] | outcome [8] | Potency [9] | Potency [10]

Cc1ccc(S(=O)(=O)NC(=O)NN2CCCCCC2)cc1
inactive: outcome [1] | Potency [2] | Potency [3] | Potency [4] | outcome [5] | Potency [6] | outcome [7] | outcome [8] | Potency [9] | Potency [10]

NC(=O)N1c2ccccc2C=Cc2ccccc21
inactive: outcome [1] | Potency [2] | Potency [3] | Potency [4] | outcome [5] | Potency [6] | outcome [7] | outcome [8] | Potency [9] | Potency [10]

COC(=O)[C@H]1[C@H]2C[C@@H]3c4[nH]c5cc(OC)ccc5c4CCN3C[C@H]2C[C@@H](OC(=O)c2cc(OC)c(OC)c(OC)c2)[C@@H]1OC
inactive: outcome [11] | outcome [12] | outcome [1] | outcome [13] | outcome [14] | Potency [15] | outcome [16] | outcome [17] | Potency [4] | outcome [5] | Potency [6] | outcome [7] | outcome [8] | Potency [9] | Potency [10]

Cc1nc2sccn2c(=O)c1CCN1CCC(=C(c2ccc(F)cc2)c2ccc(F)cc2)CC1
inactive: outcome [11] | outcome [12] | outcome [1] | Potency [15] | outcome [16] | outcome [17] | Potency [3] | Potency [4] | outcome [5] | Potency [6] | outcome [7] | outcome [8] | Potency [9] | Potency [10]

Cc1cccc(C)c1NC(=O)C(C)N (stereo not given)
inactive: outcome [1] | Potency [2] | Potency [3] | Potency [4] | outcome [5] | Potency [6] | outcome [7] | outcome [8] | Potency [9] | Potency [10]

NC(=O)c1ncn([C@@H]2O[C@H](CO)[C@@H](O)[C@H]2O)c1O
inactive: outcome [1] | Potency [2] | Potency [3] | Potency [4] | outcome [5] | Potency [18] | Potency [6] | outcome [7] | outcome [8] | Potency [9] | Potency [10]

CCCCNc1ccc(C(=O)OCCN(C)C)cc1
inactive: outcome [1] | Potency [2] | Potency [3] | Potency [4] | outcome [5] | Potency [6] | outcome [7] | outcome [8] | Potency [9] | Potency [10]

CN(C)C/C=C(/c1ccc(Br)cc1)c1cccnc1
inactive: outcome [1] | Potency [2] | Potency [3] | Potency [4] | outcome [5] | Potency [6] | outcome [7] | outcome [8] | Potency [9] | Potency [10]
